Screens from PubChem.
ssDAF12 agonist: activators of S. stercoralis DAF-12 nuclear receptor; AID 652126; HEK293 ssDAF-12/GRIP1 lit1-tk-luc reporter, luminescence; % of 3 µM dafachronic acid response; activation, % at 6.8 µM; 370,000 tested, 1% active;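 active = activation above the mean over all tested compounds plus 3 SD, cut at about 0.9% in these data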;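 also: 0% = DMSO-only wells and 100% = 3 µM delta7-dafachronic acid wells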
SMARCA2 activ: increases SMARCA2 function in MMTV reporter cells; MG213 cells, MMTV-luciferase reporter, dexamethasone, overnight; activation, % at 9.1 µM; 370,000 tested, 1% active; in the data active = activation above about 7.8%;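 also: 0% = vehicle wells and 100% = reference activator wells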
DAX1 inh-1: inhibitors of DAX1 repression of SF-1 activated StAR promoter | HEK293T StAR-luciferase reporter, SF-1/DAX-1 repression relief | inhibition, % at 6.8 µM | 370,000 tested, 1.1% active;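 active = inhibition above the mean over all tested compounds plus 3 SD, cut at about 3.6% in these data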;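 also: 0% = DAX-1 cells with DMSO and 100% = cells lacking DAX-1 with DMSO; higher inhibition means more luminescence from relief of DAX-1 repression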
hgDAF12 agonist: hgDAF-12 agonism, primary luciferase screen. HEK293 GAL4-hgDAF12 UAS-luciferase reporter, agonist luminescence; normalized to butyrate control. activation, % at 6.8 µM. 370,000 tested, 1.8% active;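 active = activation above a cutoff set at the mean of all screened compounds plus 3 SD, cut at about 10% in these data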;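 also: 0% = DMSO wells and 100% = sodium butyrate wells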
hcDAF12 agonist: activators of H. contortus DAF-12 nuclear receptor | 370,000 tested, 1.4% active | AID 652067 | HEK293 hcDAF-12 lit1-tk-luc reporter, luminescence; 0% DMSO, 100% Δ7-dafachronic acid | activation, % at 6.8 µM;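 active = activation above the mean of all tested compounds plus 3 SD, cut at about 5.5% in these data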;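 also: 100% = response to 3 µM Δ7-dafachronic acid high control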
DAX1 inh-2: NR0B1 (DAX1) inhibition; P51843; HEK293 Gal4-DAX1 luciferase reporter, luminescence; inhibition, % at 6.75 µM; 340,000 tested, 0.99% active; AID 504766;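 active = inhibition above the mean over all tested compounds plus 3 SD, cut at about 4.2% in these data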;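 also: 0% = DAX1-transfected cells with DMSO and 100% = empty-vector control cells with DMSO; inhibition shows as a rise in luminescence from relieved DAX1 repression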
Target sequence (P51843 207-470 limits assumed): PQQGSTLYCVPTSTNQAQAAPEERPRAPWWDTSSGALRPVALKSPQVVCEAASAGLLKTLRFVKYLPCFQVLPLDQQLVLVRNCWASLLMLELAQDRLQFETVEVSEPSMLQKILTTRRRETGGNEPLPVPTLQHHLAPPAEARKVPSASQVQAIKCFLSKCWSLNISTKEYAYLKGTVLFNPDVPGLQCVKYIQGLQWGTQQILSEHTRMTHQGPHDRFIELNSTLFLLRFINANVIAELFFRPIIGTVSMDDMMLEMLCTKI
Numbers without * were called inactive; . = not tested or not shown. Shown are actives, neighbours in structure and some others; about 4.8% of the full set was active somewhere.

SMILES | ssDAF12 agonist | SMARCA2 activ | DAX1 inh-1 | hgDAF12 agonist | hcDAF12 agonist | DAX1 inh-2
COC(=O)c1sccc1OCc1cccc(OC)c1 | -1 | 1 | -1 | 1 | 0 | 1
CNc1cncc(-c2ccc(OC)c(OC)c2)n1 | 3.4* | 6 | 1 | 11* | -1 | .
Cc1ccc(-c2csc(NC(=O)COC(=O)c3cccc(S(=O)(=O)N4CCOCC4)c3)n2)cc1 | -1 | 2 | 3.6* | 7 | 1 | .
COc1cccc(C(=O)NCC(=O)OCC(=O)NC2CCCCC2)c1 | 1.3* | 0 | 0 | -1 | 0 | 1
CCOc1ccc(NC(=O)CN2C(=O)C3CCCN3C2=O)cc1 (stereo unspecified) | -1 | 0 | 1 | 2 | 1 | 4.7*
CCOC(=O)c1c(NC(=O)COC(=O)c2cc(OC)c(OC)cc2[N+](=O)[O-])sc(C)c1C | 1.4* | -1 | 0 | -1 | 3 | 2
Cc1ccc(N2NC(C)(c3cccs3)NC2=S)cc1 (stereo unspecified) | 0 | -2 | 0 | -2 | 3 | 4.3*
CC(C)(C)c1ccc(C(=O)Nn2cnnc2)cc1 | 1.0* | -1 | 0 | 5 | 4 | 3
c1csc(-c2noc(CN3CCOCC3)n2)c1 | -1 | 1 | 0 | 2 | 2 | 4.7*
CN(C)S(=O)(=O)c1ccc(C(=O)OCCN=C2NS(=O)(=O)c3ccccc32)cc1 | -1 | -2 | 1 | 1 | 0 | 0
O=C(O)c1cccc(Cn2c(Cl)c(/C=N/Nc3ccccc3)sc2=O)c1 | . | . | . | . | . | -1
OCc1c[nH]c2ccccc12 | 0 | -2 | -2 | 2 | 6.0* | -1
Cc1ccc(OCC(=O)Nc2ccccc2[N+](=O)[O-])c(Br)c1 | 1.0* | 5 | 2 | 7 | 0 | 0
COc1ccc(S(=O)(=O)Cc2ccc(C(=O)NC3CC3)o2)cc1 | -2 | 0 | 0 | 0 | -1 | 13*
COc1ccc2c(C)cc(SCC(=O)c3ccc4c(c3)OCO4)nc2c1 | 3.4* | -2 | 0 | 5 | 4 | -1
CC(=O)c1cccc(Nc2nc(-c3cccnc3)cs2)c1 | 0 | 2 | 1 | 8 | 0 | 1
CCc1ccc(C2c3[nH]c4ccccc4c3CCN2C(=O)CNC(N)=O)cc1 (stereo unspecified) | -1 | 2 | 0 | 2 | 2 | -1
O=[N+]([O-])c1ccc(COc2cccc(CO)c2)cc1 | -1 | 6 | -1 | 3 | 3 | .
Cc1ccc(Cc2c(-c3ccccc3)nc3ccc(Br)cn23)cc1 | 0 | 0 | 2 | 7 | 2 | 0
O=C(N/N=C/C(Br)=C/c1ccccc1)c1n[nH]c2c1CCC2 | . | . | . | . | . | -2
Cn1c(=O)c2c(nc(NCC(O)CO)n2CCc2ccccc2)n(C)c1=O (stereo unspecified) | -1 | 0 | 0 | 2 | 1 | 5.4*
COC(=O)[C@H](C(C)C)N1CCc2nnn(CC3CCCCC3)c2-c2ccccc2S1(=O)=O | -1 | -6 | 0 | -1 | -4 | .
COc1ccc(CC(=O)NCC2CCCN(Cc3ccc(F)cc3F)C2)cc1 (stereo unspecified) | 0 | 4 | 1 | 12* | 5 | -1
C=CCNC(=O)C1CCN(c2cncnc2)CC1 | -1 | -4 | 0 | 0 | 0 | .
COC(=O)c1ccc2c(c1)SC1=C(CCCC1=O)N2 | -1 | 4 | -2 | -2 | -1 | -1
SMILES | ssDAF12 agonist | SMARCA2 activ | DAX1 inh-1 | hgDAF12 agonist | hcDAF12 agonist | DAX1 inh-2
COc1ccc2nc(NC(=O)c3ccccc3-c3ccccc3C(=O)O)sc2c1 | 0 | -3 | 0 | -2 | -2 | 4
CCCCOC(=O)c1ccc(NC(=O)C(CCS(C)(=O)=O)NC(C)=O)cc1 (stereo unspecified) | -1 | 1 | 0 | 0 | -1 | 0
O=C(O)C1CCN(C(=O)c2ccccc2N2C(=O)[C@@H]3Cc4c([nH]c5ccccc45)C(c4cccc(Cl)c4)N3C2=O)CC1 (stereo partly specified) | 1.0* | 2 | -1 | 3 | 5.6* | 2
C[C@@H]1CCCN1c1cccc2c1S(=O)(=O)N(C1CC1)CCCO2 | -1 | -1 | 0 | -2 | -3 | .
O=c1cc(N2CCc3ccccc32)[nH]c(=O)n1-c1ccc(Br)cc1 | -1 | -1 | 1 | -1 | 5.8* | -1
COc1ccc(C(=O)NCC(=O)N2CCN(c3ccccc3)CC2)cc1 | 0 | -1 | 0 | -2 | -1 | 1
N#CCSc1nnc(-c2ccc3c(c2)OCO3)o1 | -1 | 2 | 1 | 0 | -2 | 0
CCCNC(=O)c1cccc(COCC(F)(F)F)c1 | -1 | -1 | 0 | 0 | 0 | -2
COc1ccc(NC(=O)CSCC(=O)NCc2ccco2)cc1 | -1 | 0 | 4.3* | -2 | -1 | 3
COc1ccc(C)cc1NC(=O)ON=C1CCCCC1 | -1 | -1 | 0 | 2 | 0 | .
C/C(=N\NC(=O)c1nnn(-c2nonc2N)c1CN1CCc2ccccc21)c1ccccc1O | -1 | -5 | 0 | 0 | 5.6* | 0
COc1ccc(-c2cc(C(F)(F)F)n3nc(C(=O)Nc4c(C)n(C)n(-c5ccccc5)c4=O)c(Cl)c3n2)cc1 | -1 | 1 | -1 | 2 | 1 | -2
C=CCOc1ccc2nc(NC(=O)OC)[nH]c2c1 | 0 | 2 | 2 | 2 | 1 | 0
Nc1nc(Cl)nc2ncn(Cc3ccccc3)c12 | 0 | 8 | 1 | 11* | 1 | -2
COc1ccc(C(=O)N/N=C(/C)c2cccc(NC(=O)c3ccccc3F)c2)cc1 | -1 | -3 | 1 | 6 | 3 | 1
COc1ccccc1Oc1nc2ccccn2c(=O)c1/C=C(\C#N)C(=O)Nc1c(C)n(C)n(-c2ccccc2)c1=O | 0 | 3 | 0 | 0 | 2 | 4.8*
Cn1nc(C(=O)OCC(=O)Nc2ccccc2[N+](=O)[O-])c2ccccc2c1=O | 1.0* | -2 | 0 | 0 | 2 | 0
c1ccc2c(c1)oc1c(Nc3ccc4c(c3)OCO4)ncnc12 | 0 | 0 | 2 | 12* | 2 | 2
COc1ccc(C(=O)CC(=O)C(=O)NCCc2cccc(C)c2)cc1 | -1 | -3 | 0 | 1 | 6.4* | 2
O=C1C(=Cc2ccc(F)cc2)Cc2ccccc21 | 0 | 5 | 0 | 4 | 0 | .
COC(=O)c1sc2ncccc2c1OCc1cccc(Cl)c1 | -1 | -3 | -2 | 3 | -2 | 4.2*
